Bioassay records from PubChem.
The list is not random: actives were taken first. Their share in the collection is about 11%.
PNC inhibitor – blocks assembly of the perinucleolar compartment; PC3M PTB-GFP, PNC prevalence imaging, 16 h; active compounds read low; activity change (PNC), negative = inhibition, % at 10 µM; hit rate 3.1% among 140,000; AID 2417;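 active means readout at or below -70, meaning at least 70% loss of cells showing the perinucleolar compartment, a nuclear body marking cancer cells; inconclusive means readout between -30 and a set limit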;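 further: plate controls were DMSO wells for no effect and camptothecin positive control wells for full effect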
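PC3M cells stably expressing PTB-GFP, 750–1000 cells/well, treated 16 h at 37 °C with compound (23 nl of library stock), in duplicate. After paraformaldehyde fixation and Hoechst stain, imaged at 20x; PNC prevalence scored by image analysis.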
ALDH1A1 inh – ALDH1A1 (human) enzyme inhibition; AID 1030; Potency, µM (top dose mostly 75.3 µM), inactives show at the top dose activity, negative = inhibition, hits mostly inhibitors; Purified ALDH1A1, NADH fluorescence, propionaldehyde substrate; P00352; hit rate 7.3% among 220,000;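 further: potency means the concentration at half of the fitted maximal effect; plate controls were no enzyme wells and a reference inhibitor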
HPGD inh – inhibitors of human 15-hydroxyprostaglandin dehydrogenase (HPGD). P15428. purified HPGD, NADH fluorescence kinetic, PGE2 substrate. Potency, µM, for the others: at the top dose activity change, negative = inhibition, most hits filed as inhibitors. hit rate 4.3% among 150,000; further: potency means the concentration at half of the fitted maximal effect
Target sequence (P15428 whole entry, looked up): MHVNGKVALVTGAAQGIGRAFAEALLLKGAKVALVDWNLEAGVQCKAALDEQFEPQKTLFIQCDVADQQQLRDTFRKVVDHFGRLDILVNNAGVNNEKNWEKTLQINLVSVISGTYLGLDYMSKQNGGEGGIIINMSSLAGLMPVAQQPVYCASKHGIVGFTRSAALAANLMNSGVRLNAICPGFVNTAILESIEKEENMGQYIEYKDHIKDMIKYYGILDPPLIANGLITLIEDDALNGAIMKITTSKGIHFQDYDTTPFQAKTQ
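NADH formation kinetics: reaction with 30 uM PGE2 and 1 mM NAD+ (final), 20 nM enzyme, Tris-HCl pH 8 with Tween 20, after 15 min compound preincubation at room temperature. Fluorescence change, last versus first of five reads.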
* hit, by the source's call; ? = inconclusive; . = no result given; [ ] = dose if it differs, or a comment. Unless noted, the call rests on the fitted dose curve; in most records, active means well fitted inhibition curve with a large enough effect (not every such curve was filed as active); inconclusive means small, poorly fitted or top-dose-only effect, or another doubt; inactive means no such curve, though single readings can be large or run the other way. Unless noted, on the % scale 0 is the no-effect control and ±100 the full control effect.

SMILES	PNC inhibitor	ALDH1A1 inh	HPGD inh
COc1cccc(S(=O)(=O)Nc2ccc(C(=O)N3CCCCCC3)cc2)c1	.	22µM*	.
CCOC(=O)c1cc(C#N)c(N2CCN(c3ccc(OC)cc3)CC2)[nH]c1=O	.	-10%	.
COc1ccc(NS(=O)(=O)c2cc(C)ccc2NC(=O)c2cc(C)oc2C)cc1	1	7.9µM*	-18%
COc1cc(CN(C(=S)NCC(=O)NC2CC2)C2CCCC2)cc(OC)c1OC	?	-3%	-11%
CNc1ccc(/C=C/C(=O)c2ccc3c(c2)OCCO3)cc1[N+](=O)[O-]	-12	?	-28%
Fc1ccc(CSc2nnc(-c3cnccn3)n2Cc2ccco2)cc1	-17	5%	-4%
C=CCn1c(C)cc(C(=O)CSc2nc3ccccc3c(=O)[nH]2)c1C	24	?	2.8µM*
O=C(C/C=N/OCc1ccc(Cl)cc1)c1cnc(-c2ccccc2)s1	13	?	-11%
O=C(COc1ccc(Cl)cc1)N1CCN(c2ccc([N+](=O)[O-])c(N3CCOCC3)c2)CC1	-2	?	-10%
O=C(Nc1cccc2ccccc12)c1ccccc1	.	9%[13.5 µM]	-18%
Cc1cc2c(cc(C(=O)OC(C(=O)NCc3ccco3)C(C)C)n2C)o1 (centres undefined)	-26	?	-28%
CC(=O)N1CCC2(CC1)CN(C(=O)Nc1cccc(C#N)c1)C2	.	2%	-4%
C=C(C)C1CCC(C)=C1COC(=O)Nc1ccccc1 (centres undefined)	-3	?	?
O=C(O)Cn1cnc2scc(-c3cccs3)c2c1=O	9	-3%	-22%
Cc1ccc(NC(=O)c2cc(NC(=O)C3CC=CCC3C(=O)O)ccc2N2CCOCC2)cc1Cl (centres undefined)	41	1.8µM*	-8%
O=[N+]([O-])C(=C1Nc2ccccc2N1)/C(Cl)=C(/Cl)Br	-20	24µM*	-7%
FC(F)(F)c1cccc(NC(=S)NC(c2ccccc2)c2ccccc2)c1	-27	-2%	-4%
O=c1c(-c2ccc(O[C@@H]3O[C@H](CO)[C@@H](O)[C@H](O)[C@H]3O)cc2)coc2cc(O)cc(O)c12	.	?	-18%
NC(=O)c1c(NC(=O)CSc2nnc(-c3ccccc3)n2CC2CCCO2)sc2c1CCC2 (centres undefined)	-3	28µM*	?
CCOC(=O)c1cc(C(=O)OCC)c2cccc(C)n2c1=O	-7	-3%	-18%
Cc1ccc(C)c(OCCCC(=O)Nc2ccc(N3CCOCC3)cc2)c1	-84*	-7%	-2%
N#Cc1ccc(CSc2nnc(-c3cccs3)n2-c2ccccc2)cc1	?	-4%	-3%
Cn1c(SCc2ccc(Br)cc2)nnc1-c1cccs1	0	2%	-4%
NS(=O)(=O)c1ccc(NC(=S)Nc2ccc(C(=O)N3CCCCC3)cc2)cc1	.	18µM*	.
O=C(Nc1ccccc1F)c1ccc(COc2ccc(Cl)cc2Cl)o1	23	28µM*	-15%
SMILES	PNC inhibitor	ALDH1A1 inh	HPGD inh
CC1CCC(NC(=O)c2ccc(CNc3c(NC4CCCCC4)c(=O)c3=O)cc2)CC1 (centres undefined)	23	?	?
Cn1c(C2=C(O)CN(c3ccc4c(c3)OCCO4)C2=N)nc2ccccc21	-4	2%	-5%
Cc1ccc(C2C3=C(CC(C)(C)CC3=O)Nc3[nH]c(=S)[nH]c(=O)c32)cc1 (centres undefined)	?	0%	18µM*
Cc1noc(C)c1C(=O)N1CCC2(CC1)CN(c1ccccc1)C2	.	4%	-2%
CS(=O)(=O)c1ccc(Cl)c(NC(=O)c2ccc3ccccc3c2)c1	41	7%	-3%
Cc1cc(NS(=O)(=O)c2ccc(NC(=O)c3cc(-c4cccnc4)nc4ccc(Cl)cc34)cc2)no1	-26	-5%	14µM*
Cc1cc(C(=O)Nc2sc3c(c2C#N)CCC(C)C3)no1 (centres undefined)	-3	?	-14%
COc1ccc(N2CCN(CCNC(=O)CCS(=O)(=O)c3cccc4nsnc34)CC2)cc1	37	?	-20%
CCc1nc2sc3ccccc3c(=O)c2c(=O)n1CCOC	74	?	-9%
O=C(OCC(F)(F)C(F)F)c1ccccc1C(=O)Oc1ccc(F)cc1F	12	-6%	-27%
Cc1ccccc1C(=O)Nc1ccc(Br)c(C)n1	-107*	?	-20%
CCOC(=O)c1c(C)n(C)c2ccc(OC)c(NC(=O)CN3CCSCC3)c12	-105*	3%	-8%
Cc1ccc(NC(=O)C2CCCO2)cc1[N+](=O)[O-] (centres undefined)	0	-7%	-3%
CC(C)CC(c1nnnn1C1CCCCC1)N1CCN(c2ncccn2)CC1 (centres undefined)	-29	?	-14%
CSc1ccc(C(=O)C2CCCN(C(=O)c3cccnc3SC)C2)cc1 (centres undefined)	.	-69%	.
COCCN(C(=O)CCCC(=O)Nc1ccccn1)C(C(=O)NC1CCCC1)c1ccc(C)cc1 (centres undefined)	42	2%	-1%
COc1cccc(NC(=O)C(c2ccccc2)N2CCCC2)c1 (centres undefined)	.	8%	.
CCOc1cc(C)c(S(=O)(=O)NC2CCCCC2)cc1C	13	-6%	-11%
O=C(c1ccco1)N1CCN(S(=O)(=O)c2cccc([N+](=O)[O-])c2)CC1	.	-13%	.
Cc1ccc(NC(=O)CSCC(=O)O)cc1	.	1%	.
CCOC(=O)c1sc(=S)n(-c2cc(F)ccc2F)c1N	-6	20µM*	25µM*
COc1cccc(Oc2cn[nH]c2-c2ccc(OC)cc2O)c1	-17	-10%	-25%
Cc1ccccc1C(=O)OC1OC(=O)C(Cl)=C1N1CCOCC1 (centres undefined)	?	-5%	-11%
CC1=CC(=C(C#N)C#N)C=C(C)N1CCN1CCN(C(=O)Nc2cccc(Cl)c2)CC1	10	?	-24%
Cc1ccc2c(c1)Oc1ccc([N+](=O)[O-])cc1C(=O)N2	.	8%	.
SMILES	PNC inhibitor	ALDH1A1 inh	HPGD inh
CCOc1ccccc1-n1nnnc1SCC(=O)OC	.	-15%	.
COC(=O)c1ccc2c(=O)n(Cc3ccco3)c(SCC(=O)Nc3ccc(C)c(Cl)c3)nc2c1	-4	?	-2%
Cc1ccc2cc(C#N)c(SCC(=O)NNC(=O)Cc3ccccc3)nc2c1	-5	4%	-5%
CCCN1C(=O)/C(=C/c2ccc(C)o2)SC1=Nc1ccc(OCC)cc1	?	7.9µM*	-11%
Cc1nn(C)c(Cl)c1C(N)=O	.	-5%	.
COC(=O)COc1cccc(NS(=O)(=O)c2cccc([N+](=O)[O-])c2)c1	.	1%	.
CCOCCCNC(=S)NNC(=O)CCn1nc(C)c(Br)c1C	5	-11%	-4%
CC(C)c1cc(-c2n[nH]c(=S)n2Cc2ccccc2)cs1	71	2µM*	?
COC(=O)[C@@]1(Cc2ccc(OC)cc2)[C@H]2c3cc(C(=O)N(C)C)n(Cc4ccc(Cl)c(C(F)(F)F)c4)c3C[C@H]2CN1C(=O)c1ccccc1	.	-9%	-9%
COC(=O)c1ccc2c(=O)n(-c3ccccc3F)c(=S)[nH]c2c1	.	16µM*	.
N=C1/C(=C\c2ccc(SCc3ccco3)o2)C(=O)N=C2SC=NN12	67	7.9µM*	25µM*
CCCOc1cccc(C(=O)O)c1	?	5%	-4%
CCOc1ccc(-c2nn[nH]n2)cc1	28	18%	-14%
